Results: PubChem BioAssay (NCATS)
Where “and” joins values, the source holds several entries; their conditions need not be identical. Identical values can stand only once. Records with an inconclusive call do not appear. Calls of active or inactive are those of the source. Unless noted, calls follow the shape of the dose curve; as a rule, active = well fitted curve in the direction sought with a large enough effect; inconclusive = small, poorly fitted or top-dose-only effect, or another doubt; inactive = no such curve, though single readings can be large; an effect the other way counts as inactive or inconclusive.

Experiments:
[1] = target: Peroxisome proliferator-activated receptor alpha (Homo sapiens) (UniProt Q07869); assay: qHTS assay for small molecule agonists of the peroxisome proliferator-activated receptor alpha (PPARalpha) signaling pathway (AID 651778); details: PathHunter PPARalpha complementation, chemiluminescence, 6 h; stronger effect = higher value; also: % of control where 0% means no effect
How it was run: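 Enzyme-fragment complementation assay in which ligand-bound PPARalpha translocates and forms an active enzyme that generates chemiluminescence. Cells were plated overnight, exposed to compound for 6 hr at 37 C, and then given detection reagent for 60 min at room temperature.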

[2] = qHTS for compounds that reverse cellular toxicity of Amyloid beta (A-beta) peptide in yeast: LOPAC Validation Assay (AID 720559); details: yeast expressing A-beta; series mostly up to 46.1 µM;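 also: plate controls were DMSO for no effect and equimolar ferric chloride plus clioquinol rescue for full effect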
How it was run: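 Yeast cells expressing toxic A-beta were combined with pinned compounds in growth medium and incubated 48 hr at 30 C. Growth was read as absorbance at 600 nm and normalized to DMSO and to an equimolar FeCl3/clioquinol positive control.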

[3] = qHTS for Activators of Parkin Expression: LOPAC Validation Assay (NLuc Reporter) (AID 720572;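 also: 0% = DMSO and 100% = positive control compound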); details: Parkin promoter NanoLuc reporter cells, luminescence; series mostly up to 46.1 µM
How it was run: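 Neuronal cells with a Parkin promoter-driven FLuc/NLuc coincidence reporter were treated 24 h at 37 C in 7-point dose response (LOPAC). NLuc luminescence read after FLuc; signals normalized to DMSO and positive control (100%).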

[4] = target: T1, Hexokinase-4 (Homo sapiens) + Glucokinase regulatory protein (Homo sapiens) (UniProt P35557+Q14397); assay: qHTS assay for inhibitors of recombinant human GCK-GKRP interaction: Diaphorase-coupled assay (AID 743205); details: G6PDH/diaphorase resorufin fluorescence; series mostly up to 57.5 µM
How it was run: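 GST-GCK (10 nM) with FLAG-GKRP (10 nM), 5 mM glucose and 0.4 mM ATP in pH 7.6 Hepes; compounds preincubated 20 min with substrate. G6PDH/diaphorase coupling converts resazurin to resorufin, read kinetically (ex 525/em 590 nm) for 30 min.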

[5] = target: T1, Hexokinase-4 (Homo sapiens) + Glucokinase regulatory protein (Homo sapiens); assay: qHTS assay for inhibitors of recombinant human GCK-GKRP interaction: ADP-Glo assay (AID 743206); details: ADP-Glo luminescence, 60 min, 0% = vehicle-only wells with enzyme present; series mostly up to 76.9 µM;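 also: plate controls were DMSO plus enzyme for no effect and no enzyme for full effect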
How it was run: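 GST-GCK and FLAG-GKRP (15 nM each in the dispensed mix, with 2 uM S6P) react with 0.4 mM ATP and 5 mM glucose (final) in Hepes pH 7.6 for 60 min at room temperature. ADP is measured by ADP-Glo luminescence.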

[6] = target: T1, Hexokinase-4 (Homo sapiens) + Glucokinase regulatory protein (Homo sapiens); assay: qHTS assay for inhibitors of recombinant human GCK-GKRP interaction: HTRF assay (AID 743207); details: recombinant GCK-GKRP HTRF binding, 60 min, with sorbitol-6-phosphate; series mostly up to 57.5 µM;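 also: 0% = DMSO with GCK present and -100% = DMSO wells lacking GCK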
How it was run: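 GST-GCK and FLAG-GKRP (5 nM each) were combined with 2 uM S6P in pH 7.1 Hepes/MgCl2/KCl/DTT buffer, then compound and anti-FLAG XL665/anti-GST K antibodies were added. After 60 min at room temperature, HTRF 665/615 nm emission was read.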

[7] = qHTS assay for cell viability of HEK293 cells (AID 743288); details: ATP luminescence (CellTiter-Glo), 18 h, stronger effect = lower value; also: % is scaled to controls: 0 for no effect and ±100 for the full control effect; nearly all actives have a fitted effect of over 50% in size
How it was run: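 Parental HEK293 cells were seeded at 2,000 cells/well, rested at least 5 h at 37 C, then exposed to compounds in DMSO for 18 h at 37 C. Viability was read as ATP-dependent luciferase luminescence after 30 min at room temperature.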

[8] = qHTS assay for cell viability of the p53RE-bla HCT-116 cell line (AID 743292); details: p53RE-bla HCT-116 viability, ATP luminescence, 16 h; series mostly up to 95 µM; also: % is scaled to controls: 0 for no effect and ±100 for the full control effect; nearly all actives have a fitted effect of over 55% in size
How it was run: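 Quantitative high-throughput format: compounds in DMSO were pinned onto p53RE-bla HCT-116 cells (4,000/well) and incubated 16 h at 37 C. Total intracellular ATP, read by CellTiter-Glo luminescence, reflects viable cell number.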

[9] = qHTS assay for small molecule agonists of the antioxidant response element (ARE) signaling pathway measured by Nrf2-dependant transcriptional activity (AID 720636; active = well fitted curve in the direction sought with a large enough effect in the repeat runs; an effect the other way counts as inactive or inconclusive;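 also: HepG2 cells with an ARE-driven luciferase reporter; % of control where 0% means no effect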); details: ARE-luc HepG2, Nrf2 luciferase reporter, 16 h; series mostly up to 92.4 µM
How it was run: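 First, ARE-luc HepG2 cells attached for 6 hr at 37 C in 1% dialyzed FBS medium. Next, compound or DMSO was added and incubated 16 hr. Finally, ONE-Glo reagent was added and luminescence measured after 30 min.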

[10] = qHTS assay for small molecule antagonists of the retinoid-related orphan receptor gamma (ROR-gamma) signaling pathway - cell viability counter screen (AID 720652; active = well fitted curve in the direction sought with a large enough effect in the repeat runs; an effect the other way counts as inactive or inconclusive;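 also: CHO reporter cells with doxycycline-induced ROR-gamma expression; compound exposure lasted 16 hr before ATP read; % is scaled to controls: 0 for no effect and ±100 for the full control effect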); details: RORgamma reporter cell line viability counter screen; series mostly up to 92.2 µM
How it was run: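 Counter screen in CHO cells carrying TET-inducible ROR-gamma and an ROR response element-luciferase reporter; cells plated 5 hr, compound pinned, doxycycline added, then 16 hr at 37 C. Viability read as intracellular ATP by CellTiter-Glo luminescence.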

[11] = qHTS Assay for Identifying Gametocytocidal Compounds (AID 743244);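 also: % is scaled to controls: 0 for no effect and ±100 for the full control effect; actives lower the fluorescent signal which means gametocytes are killed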; details: P. falciparum 3D7 stage III-V gametocytes, alamarBlue, 72 h; max response: stronger effect = lower value
How it was run: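 A resazurin-based viability read-out was applied to mature P. falciparum gametocytes: 72 h compound treatment, then 24 h dye incubation, with falling fluorescence signalling gametocytocidal effect.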

T1 sequence (P35557 whole entry, looked up): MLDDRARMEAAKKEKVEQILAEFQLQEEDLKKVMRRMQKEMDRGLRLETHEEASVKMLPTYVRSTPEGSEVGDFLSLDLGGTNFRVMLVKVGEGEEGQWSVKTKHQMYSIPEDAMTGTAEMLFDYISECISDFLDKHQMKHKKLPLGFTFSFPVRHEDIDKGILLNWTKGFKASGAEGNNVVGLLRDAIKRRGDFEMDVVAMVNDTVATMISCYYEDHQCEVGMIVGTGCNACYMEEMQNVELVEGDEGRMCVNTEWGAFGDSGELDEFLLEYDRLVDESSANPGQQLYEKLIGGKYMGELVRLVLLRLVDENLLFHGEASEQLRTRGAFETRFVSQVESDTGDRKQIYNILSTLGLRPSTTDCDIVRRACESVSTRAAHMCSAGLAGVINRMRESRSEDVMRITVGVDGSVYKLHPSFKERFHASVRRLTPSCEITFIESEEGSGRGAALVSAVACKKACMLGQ
T1 sequence (Q14397 whole entry, looked up): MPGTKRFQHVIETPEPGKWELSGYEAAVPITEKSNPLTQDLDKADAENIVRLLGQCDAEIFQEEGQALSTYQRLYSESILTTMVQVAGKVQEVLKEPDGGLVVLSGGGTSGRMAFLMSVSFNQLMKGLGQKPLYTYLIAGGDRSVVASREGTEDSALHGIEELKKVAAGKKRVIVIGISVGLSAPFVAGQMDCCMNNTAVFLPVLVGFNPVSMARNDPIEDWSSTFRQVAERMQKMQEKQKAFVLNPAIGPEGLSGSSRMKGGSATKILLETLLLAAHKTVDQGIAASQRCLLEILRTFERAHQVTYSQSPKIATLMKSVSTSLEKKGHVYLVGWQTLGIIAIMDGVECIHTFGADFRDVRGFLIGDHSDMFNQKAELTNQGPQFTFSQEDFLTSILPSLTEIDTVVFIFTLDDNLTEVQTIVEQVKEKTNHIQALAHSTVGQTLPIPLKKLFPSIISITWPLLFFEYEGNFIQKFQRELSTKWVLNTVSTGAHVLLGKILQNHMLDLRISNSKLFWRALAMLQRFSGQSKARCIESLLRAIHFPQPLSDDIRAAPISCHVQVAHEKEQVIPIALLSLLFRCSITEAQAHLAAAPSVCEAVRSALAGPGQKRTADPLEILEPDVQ
Chain of Peroxisome proliferator-activated receptor alpha (Homo sapiens) (Q07869 whole entry, looked up, the tested form may be a part): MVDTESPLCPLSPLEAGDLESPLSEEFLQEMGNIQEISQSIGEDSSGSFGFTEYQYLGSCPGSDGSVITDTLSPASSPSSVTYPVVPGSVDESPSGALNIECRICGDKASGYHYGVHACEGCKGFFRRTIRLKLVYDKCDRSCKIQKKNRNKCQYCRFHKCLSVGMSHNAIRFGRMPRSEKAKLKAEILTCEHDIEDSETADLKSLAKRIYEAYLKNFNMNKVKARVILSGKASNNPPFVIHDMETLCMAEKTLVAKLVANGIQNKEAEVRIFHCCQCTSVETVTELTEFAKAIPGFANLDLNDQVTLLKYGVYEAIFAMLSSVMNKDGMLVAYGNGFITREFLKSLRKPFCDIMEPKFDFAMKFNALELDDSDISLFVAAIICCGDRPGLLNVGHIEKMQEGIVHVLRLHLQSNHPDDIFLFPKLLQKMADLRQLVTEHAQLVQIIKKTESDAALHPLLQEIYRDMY

CN(C)CCC=C1c2ccccc2CCc2ccccc21
inactive: max response [1] -4.24% and -3.42% | outcome [2] | Potency [3] | outcome [4] | outcome [5] | outcome [6] | max response [7] -2.39% and -37.1% | Potency [8]

C[C@]12C[C@H](O)[C@H]3[C@@H](CCC4=CC(=O)CC[C@@]43C)[C@@H]1CC[C@@H]2C(=O)CO
inactive: max response [1] -1.77% and -2.82% | outcome [2] | Potency [3] | outcome [9] | Potency [10] | outcome [4] | outcome [5] | outcome [6] | max response [11] -3.84% and -1.24% | max response [7] -14.2% and 1.25% | Potency [8]

Cc1cc2nc3c(=O)[nH]c(=O)nc-3n(C[C@H](O)[C@H](O)[C@H](O)CO)c2cc1C
inactive: max response [1] 3.79% | outcome [9] | Potency [10] | max response [11] 33.2% and 6.89% | max response [7] -6.02% | Potency [8]

NC(=O)c1ncn([C@@H]2O[C@H](CO)[C@@H](O)[C@H]2O)n1
inactive: max response [1] -11% | outcome [2] | Potency [3] | outcome [9] | outcome [4] | outcome [5] | outcome [6] | max response [7] -7.49% | Potency [8]

CCCc1c(OCCCCc2nn[nH]n2)ccc(C(C)=O)c1O
inactive: max response [1] 11.9% | outcome [9] | max response [11] -10.5% | max response [7] -7.07% | Potency [8]

CNC(=O)Oc1ccc2c(c1)[C@]1(C)CCN(C)[C@@H]1N2C
inactive: max response [1] -3.11% | outcome [2] | Potency [3] | outcome [9] | outcome [5] | outcome [6] | max response [7] -7.46% | Potency [8]
